# Reference: PMC5540273 (PLoS ONE, 2017)
# Several values for one entry are separate records, joined by “and”; a condition that tells them apart may be missing. Equal values may be shown once. Read-outs that look alike come from different tables or passages of the source.
# Key:
# [1] = test system: SRPK3; conditions: concentration: 1 μM, replicates: in singlicate, n = 1
# [2] = test system: STK16; conditions: concentration: 1 μM, replicates: in singlicate, n = 1
# [3] = test system: STK33; conditions: concentration: 1 μM, replicates: in singlicate, n = 1
# [4] = test system: STK35; conditions: concentration: 1 μM, replicates: in singlicate, n = 1
# [5] = test system: STK36; conditions: concentration: 1 μM, replicates: in singlicate, n = 1
# [6] = test system: STK39; conditions: concentration: 1 μM, replicates: in singlicate, n = 1
# [7] = test system: SYK; conditions: concentration: 1 μM, replicates: in singlicate, n = 1
# [8] = test system: SgK110; conditions: concentration: 1 μM, replicates: in singlicate, n = 1
# [9] = test system: T1, TAK1; conditions: concentration: 1 μM, replicates: in singlicate, n = 1
# T1 construct: gene MAP3K7
# [10] = test system: TAOK1; conditions: concentration: 1 μM, replicates: in singlicate, n = 1
# [11] = test system: TAOK2; conditions: concentration: 1 μM, replicates: in singlicate, n = 1
# [12] = test system: TAOK3; conditions: concentration: 1 μM, replicates: in singlicate, n = 1
# [13] = test system: TBK1; conditions: concentration: 1 μM, replicates: in singlicate, n = 1
# [14] = test system: TEC; conditions: concentration: 1 μM, replicates: in singlicate, n = 1
# [15] = test system: TESK1; conditions: concentration: 1 μM, replicates: in singlicate, n = 1
# [16] = test system: TGFBR1; conditions: n = 1
# [17] = test system: TGFBR2; conditions: concentration: 1 μM, replicates: in singlicate, n = 1
# [18] = test system: TIE1; conditions: concentration: 1 μM, replicates: in singlicate; n = 1
# [19] = test system: T2, TIE2; conditions: concentration: 1 μM, replicates: in singlicate; n = 1
# T2 construct: gene TEK
# [20] = test system: TLK1; conditions: concentration: 1 μM, replicates: in singlicate, n = 1
# [21] = concentration: 1 μM, replicates: in singlicate
# 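Also: KINOMEscan kinase panel screen.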
smiles,measurement,setting,value
COc1ccc(S(=O)(=O)NC2CCN(c3cc(C)nc(Nc4cccc(C#N)c4)n3)CC2)cc1.O=C(O)C(F)(F)F [GSK1653539],%Inh,[1],0%
same,%Inh,[2],3%
same,%Inh,[3],0%
same,%Inh,[4],0%
same,%Inh,[5],0%
same,%Inh,[6],17%
same,%Inh,[7],0%
same,%Inh,[8],0%
same,%Inh,[9],0%
same,%Inh,[10],0%
same,%Inh,[11],0%
same,%Inh,[12],0%
same,%Inh,[13],11%
same,%Inh,[14],10%
same,%Inh,[15],5%
same,%Inh,[16]; [21],0%
same,%Inh,[17],0%
same,%Inh,[18],0%
same,%Inh,[19],0%
same,%Inh,[20],8%
O=C(c1ccc(-c2cc(-c3c[nH]nc3-c3ccccn3)ccn2)cc1)N1CCOCC1 [GW812171],%Inh,[1],4%
same,%Inh,[2],0%
same,%Inh,[3],0%
same,%Inh,[4],0%
same,%Inh,[5],2%
same,%Inh,[6],18%
same,%Inh,[7],0%
same,%Inh,[8],32%
same,%Inh,[9],10%
same,%Inh,[10],0%
same,%Inh,[11],33%
same,%Inh,[12],2%
same,%Inh,[13],31%
same,%Inh,[14],16%
same,%Inh,[15],11%
same,%Inh,[16]; 1 µM,90.7%
same,%Inh,[17],11%
same,%Inh,[18],0%
same,%Inh,[19],1%
same,%Inh,[20],0%
O=C1Cc2cc(Nc3nc(NCc4cccc(S(=O)(=O)C(F)(F)F)c4)ncc3C(F)(F)F)ccc2N1,%Inh,[1],6%
same,%Inh,[2],0%
same,%Inh,[3],7%
same,%Inh,[4],3%
same,%Inh,[5],0%
same,%Inh,[6],5%
same,%Inh,[7],6%
same,%Inh,[8],22%
same,%Inh,[9],5%
same,%Inh,[10],0%
same,%Inh,[11],0%
same,%Inh,[12],0%
same,%Inh,[13],0%
same,%Inh,[14],0%
same,%Inh,[15],0%
same,%Inh,[16]; [21],0%
same,%Inh,[17],2%
same,%Inh,[18],0%
same,%Inh,[19],0%
same,%Inh,[20],0%
Cl.Cl.Cl.Fc1ccc(-c2ncn(C3CCNCC3)c2-c2ccnc(Nc3ccccc3)n2)cc1 [SB-238039],%Inh,[1]; 1 µM,11% and 26%
same,%Inh,[2]; 1 µM,5% and 0%
same,%Inh,[3]; 1 µM,0% and 12%
same,%Inh,[4]; 1 µM,2% and 0%
same,%Inh,[5]; 1 µM,97.9% and 93%
same,%Inh,[6]; 1 µM,18% and 0%
same,%Inh,[7]; 1 µM,8% and 3%
same,%Inh,[8]; 1 µM,35% and 0%
same,%Inh,[9]; 1 µM,24% and 46%
same,%Inh,[10]; 1 µM,88% and 57%
same,%Inh,[11]; 1 µM,78% and 0%
same,%Inh,[12]; 1 µM,91.5% and 57%
same,%Inh,[13]; 1 µM,36% and 0%
same,%Inh,[14]; 1 µM,12% and 0%
same,%Inh,[15]; 1 µM,8% and 0%
same,%Inh,"[16]; concentration: 1 μM, replicates: in singlicate, 1 µM",61% and 29%
same,%Inh,[17]; 1 µM,16% and 12%
same,%Inh,[18],0%
same,%Inh,[19],0%
same,%Inh,[20]; 1 µM,4% and 19%
Cc1cccc(-c2nc(-c3ccc(S(C)(=O)=O)cc3)sc2-c2ccncc2)c1,%Inh,[1],10%
same,%Inh,[2],19%
same,%Inh,[3],0%
same,%Inh,[4],3%
same,%Inh,[5],30%
same,%Inh,[6],15%
same,%Inh,[7],25%
same,%Inh,[8],2%
same,%Inh,[9],3%
same,%Inh,[10],0%
same,%Inh,[11],0%
same,%Inh,[12],0%
same,%Inh,[13],0%
same,%Inh,[14],26%
same,%Inh,[15],0%
same,%Inh,[16]; [21],16%
same,%Inh,[17],0%
same,%Inh,[18],0%
same,%Inh,[19],0%
same,%Inh,[20],13%
COc1ccc(Nc2nccc(N3CCC(NC(=O)Nc4cc(C)ccc4C)C3)n2)cc1 (centres unmarked) [GSK1379741],%Inh,[1],0%
same,%Inh,[2],7%
same,%Inh,[3],0%
same,%Inh,[4],0%
same,%Inh,[5],100%
same,%Inh,[6],9%
same,%Inh,[7],0%
same,%Inh,[8],0%
same,%Inh,[9],0%
same,%Inh,[10],0%
same,%Inh,[11],0%
same,%Inh,[12],0%
same,%Inh,[13],0%
same,%Inh,[14],20%
same,%Inh,[15],14%
same,%Inh,[16]; [21],0%
same,%Inh,[17],0%
same,%Inh,[18],0%
same,%Inh,[19],0%
same,%Inh,[20],0%
Fc1ccc(-c2ncn(CCCN3CCOCC3)c2-c2cccnc2)cc1 [SB-211743],%Inh,[1],0%
same,%Inh,[2],0%
same,%Inh,[3],0%
same,%Inh,[4],1%
same,%Inh,[5],0%
same,%Inh,[6],0%
same,%Inh,[7],32%
same,%Inh,[8],17%
same,%Inh,[9],0%
same,%Inh,[10],0%
same,%Inh,[11],34%
same,%Inh,[12],0%
same,%Inh,[13],43%
same,%Inh,[14],9%
same,%Inh,[15],5%
same,%Inh,[16]; [21],26%
same,%Inh,[17],12%
same,%Inh,[18],9%
same,%Inh,[19],0%
same,%Inh,[20],0%
CCCCCc1nc2c(N)ncnc2n1CCCCC [SKF-97255],%Inh,[1],0%
same,%Inh,[2],9%
same,%Inh,[3],0%
same,%Inh,[4],0%
same,%Inh,[5],0%
same,%Inh,[6],7%
same,%Inh,[7],20%
same,%Inh,[8],3%
same,%Inh,[9],0%
same,%Inh,[10],0%
same,%Inh,[11],18%
same,%Inh,[12],0%
same,%Inh,[13],42%
same,%Inh,[14],6%
same,%Inh,[15],14%
same,%Inh,[16]; [21],3%
same,%Inh,[17],11%
same,%Inh,[18],0%
same,%Inh,[19],19%
same,%Inh,[20],0%
COc1ccc(COc2cc(-n3cnc4ccccc43)sc2C(N)=O)cc1 [GSK1024304],%Inh,[1],17%
same,%Inh,[2],0%
same,%Inh,[3],13%
same,%Inh,[4],0%
same,%Inh,[5],0%
same,%Inh,[6],0%
same,%Inh,[7],26%
same,%Inh,[8],0%
same,%Inh,[9],0%
same,%Inh,[10],0%
same,%Inh,[11],0%
same,%Inh,[12],0%
same,%Inh,[13],0%
same,%Inh,[14],12%
same,%Inh,[15],20%
same,%Inh,[16]; [21],0%
same,%Inh,[17],0%
same,%Inh,[18],11%
same,%Inh,[19],0%
same,%Inh,[20],0%
Cc1c(Cn2c(C)nn3c(=O)cc(N4CCOC(C)C4)nc23)cccc1C(F)(F)F (centres unmarked) [GSK2344444],%Inh,[1],0%
same,%Inh,[2],0%
same,%Inh,[3],0%
same,%Inh,[4],0%
same,%Inh,[5],0%
same,%Inh,[6],6%
same,%Inh,[7],12%
same,%Inh,[8],0%
same,%Inh,[9],0%
same,%Inh,[10],0%
same,%Inh,[11],0%
same,%Inh,[12],0%
same,%Inh,[13],0%
same,%Inh,[14],0%
same,%Inh,[15],0%
same,%Inh,[16]; [21],0%
same,%Inh,[17],0%
same,%Inh,[18],7%
same,%Inh,[19],0%
same,%Inh,[20],0%
